Data published in PubChem BioAssay AID504339 (National Center for Advancing Translational Sciences (NCATS), 2011).
Out of some 390,000 compounds screened, about 17,000 (4.4%) were called active. About 8% were inconclusive and are not listed. For the sample, actives were picked, then their nearest neighbours and some compounds at random. Unmarked numbers belong to inactive results. Calls follow the shape of the dose curve; as a rule, active = well fitted inhibition curve with a large enough effect; inconclusive = small, poorly fitted or top-dose-only effect; inactive = no such curve, though single readings can be large or run the other way.

Target: Lysine-specific demethylase 4A (Homo sapiens) (UniProt O75164)
Sequence (O75164 whole entry, looked up, the tested form may be a part): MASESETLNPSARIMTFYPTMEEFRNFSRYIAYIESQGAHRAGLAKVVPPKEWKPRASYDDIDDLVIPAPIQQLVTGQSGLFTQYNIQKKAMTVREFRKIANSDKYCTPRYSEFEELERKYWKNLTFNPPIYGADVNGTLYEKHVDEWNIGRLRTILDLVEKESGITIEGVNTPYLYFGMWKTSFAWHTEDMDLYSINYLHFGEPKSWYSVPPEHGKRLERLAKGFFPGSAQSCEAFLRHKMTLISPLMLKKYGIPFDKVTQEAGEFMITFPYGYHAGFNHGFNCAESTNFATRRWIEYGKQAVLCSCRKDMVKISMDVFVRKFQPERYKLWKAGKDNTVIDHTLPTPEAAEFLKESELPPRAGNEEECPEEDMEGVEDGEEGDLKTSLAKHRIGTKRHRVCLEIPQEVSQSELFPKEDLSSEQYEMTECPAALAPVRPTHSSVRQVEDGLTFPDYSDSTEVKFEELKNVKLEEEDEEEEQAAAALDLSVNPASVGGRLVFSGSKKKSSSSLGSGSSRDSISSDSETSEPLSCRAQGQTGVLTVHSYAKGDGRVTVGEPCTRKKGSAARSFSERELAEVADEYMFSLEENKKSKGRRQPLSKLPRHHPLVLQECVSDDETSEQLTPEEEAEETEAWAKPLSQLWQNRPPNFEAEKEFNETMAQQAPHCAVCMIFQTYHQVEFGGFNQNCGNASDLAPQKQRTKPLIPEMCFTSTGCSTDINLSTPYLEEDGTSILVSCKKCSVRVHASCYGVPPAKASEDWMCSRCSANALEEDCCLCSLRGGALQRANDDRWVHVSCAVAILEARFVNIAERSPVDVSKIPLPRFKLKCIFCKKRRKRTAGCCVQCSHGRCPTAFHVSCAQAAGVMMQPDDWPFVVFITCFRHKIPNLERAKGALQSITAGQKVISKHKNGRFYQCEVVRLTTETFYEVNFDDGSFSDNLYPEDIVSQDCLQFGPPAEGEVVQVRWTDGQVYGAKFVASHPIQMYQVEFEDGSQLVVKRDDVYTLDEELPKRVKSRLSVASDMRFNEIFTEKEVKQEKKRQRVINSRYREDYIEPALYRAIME
Experiment: qHTS Assay for Inhibitors of JMJD2A-Tudor Domain; also: nearly all actives have a fitted effect of over 50% in size
Conditions: AlphaScreen JMJD2A-Tudor / H3K4me3 peptide binding; series mostly up to 114 µM; activity change, negative = inhibition: at the top concentration
Excerpt: JMJD2A is a jumonji-domain-containing lysine demethylase that uses Fe(II) together with 2-OG to effect oxidative demethylation of histones. Methylation is one of many […] modification that affect epigenetic transcription. […] It is proposed that the functions of JmjD2A binding to the histones, is to maintain marks after they are installed and to spread the modifications by […], establishing a self-propagating cycle for rapid methylation over a large area of chromatin. […] Thus, small molecule targeting of the JMJD2A-tudor domain interaction with its target methylhistone mark is expected to enable sophisticated experiments probing the fine regulatory pathways leading to selective demethylation of a given methyllysine locus based on the methylation state of adjacent histone marks. A quantitative high throughput AlphaScreen has been developed to identify small molecule inhibitors based on a protocol published by NCGC and SGC [4].
Although AlphaScreen has significant advantages with its utility in a variety of epigenetic target assays, the primary screening data provided in this deposition should be used with caution due to the prevalence of screening artifacts. The top compound concentration tested was high (>100uM) in this assay, which increases number of actives and potential artifacts. An AlphaScreen counterscreen is highly recommended to be run against any putative actives to eliminate non-specific artifacts. Alternatively, one can use other AlphaScreen assays in PubChem to filter out promiscuous hits.
[1] Lee, J. et al. Distinct binding modes specify the recognition of methylated histone H3K4 and H4K20 by JMJD2A-tudor. Nat Struct Mol Biol. 15(1); 109-11. 2008. PMID: 18084306
[2] Yasgar, et al. Compound Management for Quantitative High-Throughput Screening. JALA. 2008 Apr;13(2):79-89. PMID: 18496600
[3] Inglese, et al. Quantitative high-throughput screening: a titration-based approach that efficiently identifies biological activities in large chemical libraries. Proc Natl Acad Sci. 1;103(31):11473-8. 2006. PMID: 16864780
[4] Quinn et al. A homogeneous method for investigation of methyl-dependent protein-protein interactions in epigenetics. Nucleic Acids Res., 38(2):e11. 2010. PMID: […]
[5] Baell,Holloway. New substructure filters for removal of pan assay interference compounds (PAINS) from screening libraries and for their exclusion in bioassays. J Med Chem. 53(7):2719-40. 2010. PMID: 20131845
NIH Molecular Libraries Probe Production Network [MLPCN]
NIH Chemical Genomics Center [NCGC]
Structural Genomics Consortium (SGC)
To each well of a 1,536w plate, 2ul of JMJD2A-Tudor (final 100nM) and 1ul biotinylated histone peptide methylated at Lys4 [b-H3(1-18)K4me3] (final 50nM) were added in 1x PBS buffer, pH 7.4, containing 0.01% Tween-20, using a nanoliter dispenser. Formation of a protein-peptide complex proceeded at room temperature for 30 min. A Kalypsys pin-tool transferred 23nl of library compound solution in DMSO to each well. Following a 30 min incubation of the protein-peptide complex with compounds at room temperature, a mixture of 40 µg/mL each streptavidin-coated donor and nickel chelate acceptor AlphaScreen beads (final 10 µg/mL) was added in a 1ul dispense for a final volume of 4ul, followed by a brief centrifugation (1000 rpm, 1 min). Plates were incubated protected from the light for 20 min at room temperature. Microplates were then read on an EnVision multilabel plate reader using the 1,536 plate HTS AlphaScreen aperture (excitation time 80 ms, measurement time 240 ms).
% is scaled to controls: 0 for no effect and ±100 for the full control effect; potency is read from the fitted curve at half-maximal effect.

Row | Structure (SMILES) | activity change, negative = inhibition | Potency
1 | Cc1ccc(OC(=O)CSc2nnc(-c3cccs3)o2)cc1 | -19.9% (inactive) | 
2 | CC1CN(C(=O)N2CCC(C(=O)NCc3cccs3)CC2)c2ccccc2O1 (stereo not drawn) | 0% (inactive) | 
3 | Cc1nc2nc(SCC(=O)NC3CCC(C)CC3)nn2c(C)c1Cc1ccccc1Cl (stereo not drawn) | -31.5% (inactive) | 
4 | CCC1CCCCN1S(=O)(=O)c1ccc(NC(=O)c2cc(=O)c3ccccc3o2)cc1 (stereo not drawn) | -13.5% (inactive) | 
5 | CCOC(=O)c1c(S(=O)(=O)N2CCCC(C(=O)NCc3cccc(C)c3)C2)c(C)n(C)c1C (stereo not drawn) | -17.7% (inactive) | 
6 | CCn1c(SCC(=O)NC2=NCCS2)nnc1C(C)NC(=O)c1ccccc1F (stereo not drawn) | 0.714% (inactive) | 
7 | Cc1ccc(-n2ncc3c(N4CCC(C(N)=O)CC4)ncnc32)cc1 | -5.2% (inactive) | 
8 | COc1cc(C(=O)Nc2ccc(OCc3cc(=O)n4ccc(C)cc4n3)cc2)cc(OC)c1OC | -2.6% (inactive) | 
9 | Oc1ccc(CN2CCN(c3ncccn3)CC2)cc1 |  | 50.1 µM (active)
10 | COc1ccc(NC(=O)CCNS(=O)(=O)c2ccc3c(c2)CCCC(=O)N3)cc1Cl | 2.27% (inactive) | 
11 | O=C(NCc1nnc(C(=O)Nc2ccc(C(F)(F)F)cc2Cl)o1)c1ccccc1 | -20.5% (inactive) | 
12 | Cc1ccccc1NC(=O)Cn1c(=O)n(CCc2ccccc2)c(=O)c2ccccc21 | -13% (inactive) | 
13 | CCOc1cc(CNC(=O)c2sc3ncnc(N(C)C4CCCCC4)c3c2C)ccc1OC | -26% (inactive) | 
14 | COc1ccc(N2CCN(C(=O)c3c(C)oc4nc(C)nc(N5CCCC5)c34)CC2)cc1 | -15.2% (inactive) | 
15 | CCN1CCN(CCCNC(=O)c2ccc3c(c2)sc2nc(-c4ccc(OC)cc4)cn23)CC1 | -23.7% (inactive) | 
16 | O=C(Cn1nc(C(F)(F)F)c2c1CCCC2)Nc1ccc(Cl)cc1 | 9.28% (inactive) | 
17 | O=C(C1=C(O)C(=O)N(Cc2ccccc2)C1c1cccnc1)c1ccco1 (stereo not drawn) | -11% (inactive) | 
18 | O=C(Nc1ccc(S(=O)(=O)Nc2ncccn2)cc1)C12CC3CC(CC(C3)C1)C2 | -12.5% (inactive) | 
19 | COc1ccc(-c2nc3c4ccccc4n(CC(=O)Nc4ccc(C(C)=O)cc4)c(=O)n3n2)cc1 |  | 8.91 µM (active)
20 | Cn1c(COc2ccc(Cl)cc2)nc2ccccc2c1=O |  | 28.2 µM (active)
21 | CCOc1ccccc1NC(=O)C1CCCN(S(=O)(=O)c2cn(C)cn2)C1 (stereo not drawn) | -10.6% (inactive) | 
22 | CCOC(=O)N1CCc2c(sc3c2C(=O)NC(c2ccccc2F)N3)C1 (stereo not drawn) | -10.7% (inactive) | 
23 | CCCn1c(NCc2ccc(N(CC)CC)cc2)nc2ccccc21 |  | 39.8 µM (active)
24 | O=C(c1ccc2c(c1)N(Cc1ccccc1F)C(=O)c1ccccc1S2(=O)=O)N1CCOCC1 | -8.08% (inactive) | 
25 | Cc1ccc2nc(NC(=O)c3nc(SCc4ccccc4F)ncc3Cl)sc2c1 | -12.3% (inactive) | 
26 | CCOC(=O)C1CCN(Cc2nnc(-c3cccc(Br)c3)o2)CC1 | 1.67% (inactive) | 
27 | CCCOc1ccc(C2c3c(-c4ccccc4O)n[nH]c3C(=O)N2Cc2cccnc2)cc1 (stereo not drawn) | -21.1% (inactive) | 

Row | Structure (SMILES) | activity change, negative = inhibition | Potency
28 | CCCC(C(=O)OCCN(CC)CC)(c1ccccc1)c1ccccc1 | -36% (inactive) | 
29 | CCOc1ccc(OCC)c(Nc2nc3ccccc3n3nnnc23)c1 | -3.36% (inactive) | 
30 | CCOc1ccc(-c2cc3nc(C4CCN(C(=O)OC(C)(C)C)CC4)c(C(=O)Nc4ccc(C(=O)OC)cc4)cn3n2)cc1 | -12.3% (inactive) | 
31 | COc1ccc(C(=O)Nc2cccc(C(=O)OCc3cc(=O)n4c5c(sc4n3)CCCC5)c2)cc1 | -28.5% (inactive) | 
32 | CCOc1c(Br)cc(/C=C2\C(=O)N(CCC#N)N=C2C)cc1OC | -2.14% (inactive) | 
33 | O=C(Cc1ccccc1)N/N=C/c1ccc(Cl)cc1Cl | -6.47% (inactive) | 
34 | COc1ccc(-c2nc(C)c(CCNC(=O)c3ccc(C(F)(F)F)cc3)s2)cc1OC | 3.87% (inactive) | 
35 | O=C(O)C1CC=CC2CCN(C3CCCCC3)C(=O)C21 (stereo not drawn) | -6.21% (inactive) | 
36 | CC(C)c1ccc(NC(=O)C2CCN(c3nc(-c4ccc(C(C)C)cc4)no3)CC2)cc1 | -15.6% (inactive) | 
37 | CCOc1ccc(N2C(=O)CN(c3cccc4ccccc34)C2=S)cc1 | 1.34% (inactive) | 
38 | O=C(O)CSC(NC(=O)c1cccnc1)(C(F)(F)F)C(F)(F)F |  | 89.1 µM (active)
39 | O=C(Cn1cncn1)N/N=C/c1c2ccccc2cc2ccccc12 | 5.2% (inactive) | 
40 | CC1CCCCN1S(=O)(=O)c1ccc(F)c(C(=O)Nc2ccccc2C(F)(F)F)c1 (stereo not drawn) | 4.28% (inactive) | 
41 | O=C(O)/C(=C/c1cccnc1)NC(=O)c1ccccc1 | -6.62% (inactive) | 
42 | CCOC(=O)C1CCN(c2csc3ccc(C)cc3c2=O)CC1 |  | 17.8 µM (active)
43 | Cc1nc(Cl)c(C#N)c2c1CCCC2 | -0.685% (inactive) | 
44 | Cc1cccc(NC(=O)Cn2c(C(F)(F)F)nc3ccccc32)c1C | -12.8% (inactive) | 
45 | COc1cccc(CNC(=O)Cc2csc3nc(-c4ccccc4)cn23)c1 | -22.7% (inactive) | 
46 | O=C(CNCCC1=CCCCC1)Nc1ccccc1N1CCCCCC1 |  | 56.2 µM (active)
47 | O=C(CNC(=O)c1ccc(Cl)cc1Cl)OC(C(=O)Nc1cc(C(F)(F)F)ccc1Cl)c1ccccc1 (stereo not drawn) | -11% (inactive) | 
48 | Cc1ccc(Cl)cc1N1CCN(C(=O)c2cnc3c(-c4ccc(F)cc4)c(C)nn3c2C)CC1 | -1% (inactive) | 
49 | O=C(N/N=C/c1cccc(Br)c1)c1ccc(N2CCCC2=O)cc1 |  | 56.2 µM (active)
50 | COc1cc(C2/C(=C(\O)c3ccc4c(c3)CC(C)O4)C(=O)C(=O)N2c2nnc(C)s2)cc(OC)c1OC (stereo not drawn) |  | 44.7 µM (active)
51 | O=C(c1ccco1)N(Cc1cccs1)c1ccc(O)cc1 | -7.69% [at 57.1 µM] (inactive) | 
52 | COc1ccc(-n2c(SC)nc3sc4c(c3c2=O)CCN(C(C)=O)C4)cc1 | -13.3% (inactive) | 
53 | CC(=O)c1ccc(NC(c2ccc(F)cc2)c2nnc(-c3ccccc3)o2)cc1 (stereo not drawn) | -1% (inactive) | 
